Source: ChEMBL document CHEMBL4513216, “Probing the Open Global Health Chemical Diversity Library for Multistage-Active Starting Points for Next-Generation Antimalarials” (ACS Infect Dis, 2020)
Hit rate of the full screen: of about 68,000 compounds, about 2,700 (4%) showed an effect of 50% or more. This is one part of a sample in which strong results are shown more often than they occur.

The compounds below were run on Plasmodium berghei (assay: Screen against P. berghei liver stage (PbLuc), transformed with Luciferase, at 2uM). Settings: tested at 2 uM.
Type: functional, HepG2
`NC(=O)c1cc(C2CCCN(CCc3ccccn3)C2)n[nH]1` (configuration not stated) showed an INHIBITION of 58.53%. For `Cc1ccc(CN(CCCn2ccnc2)Cc2cccs2)s1`, the INHIBITION was 32.53%. For `CC(C)=CCN1C[C@@H]2CC[C@H]1CN(Cc1coc(C)n1)C2`, the INHIBITION was -60.75%. In the case of `COc1ccccc1C(NCc1ccc(SC)cc1)c1nccn1C` (configuration not stated), the INHIBITION is reported as 16.26%. With `O=C(Cc1ccsc1)N1C[C@@H]2OCCN(c3cnccn3)[C@@H]2C1` the INHIBITION was 21.42%. Work on `O=C(c1ccc(O)nc1)N1CCN(C(=O)c2ccc(F)c(F)c2)CC1` yielded an INHIBITION of -18.09%. Compound `CN(C)c1nccc(N2CCO[C@H]3CN(Cc4nccn4C)C[C@H]32)n1` has an INHIBITION of 11.6%. `CC(C)CN1CCOC[C@H](Oc2ccc(S(C)(=O)=O)cc2)C1` gave an INHIBITION of -36.65%. For `CCn1c(O)c(C(C)=O)c2cc(C)ccc21`, the INHIBITION was 30.48%. In the case of `Cc1ncsc1C(=O)NC1CCN(Cc2ccc(C(N)=O)cc2)CC1`, the INHIBITION is reported as -2.82%. Compound `O[C@@H]1CN(Cc2cnccn2)C[C@H]1Oc1ccccc1` has an INHIBITION of 26.14%. In the case of `Fc1cccc(N2CCCC3(C2)CN(c2ncccn2)CCO3)c1` (configuration not stated), the INHIBITION is reported as 39.9%. `Cc1nc(NCc2nonc2C)cc(C(C)Cn2nc(C)c(C)c2C)n1` (configuration not stated) was tested, and the INHIBITION was 84.94%. `Cn1nnc2c(N3CC(C(=O)NCc4cccs4)C3)ncnc21` showed an INHIBITION of 41.71%. With `COCC(=O)N1CCC2(CC1)COC(COCc1ccccn1)C2` (configuration not stated) the INHIBITION was 37.41%. `CC(C)N1[C@H](Cn2cncn2)C[C@@H]2CN(Cc3cccs3)CC[C@@H]21` gave an INHIBITION of 13.25%. `CN(C[C@@H]1CCC[C@@H]2CN(Cc3cccnc3)C[C@@H]21)C1CC1` gave an INHIBITION of 61.09%. For `COc1ccccc1C(=O)Nc1cc(CC(C)C)nn1C`, the INHIBITION was 56.02%. Work on `COc1ccc(C(=O)NCc2cccnc2N2CCOCC2)o1` yielded an INHIBITION of -49.51%. `OCCN(Cc1nc(-c2ccc3c(c2)OCO3)no1)Cc1cccs1` gave an INHIBITION of -49.59%. For `COc1ccccc1CNC1(CCO)CCOCC1`, the INHIBITION was 13.12%. `CN1CCCC(N2CCN(c3nc4ccccn4c3C#N)CC2)C1` (configuration not stated) gave an INHIBITION of 38.1%. In the case of `O=C(CSCC1CC1)N1CCCC(c2nccn2Cc2ccccn2)C1` (configuration not stated), the INHIBITION is reported as -17.83%. In the case of `Cc1nccn1CC1CCCN1S(=O)(=O)Cc1ccon1` (configuration not stated), the INHIBITION is reported as 60.31%. `Cc1ccc(S(=O)(=O)NC(=O)CCOCc2ccccc2)s1` showed an INHIBITION of 53.13%. For `Cc1oncc1C(=O)N1CC[C@H]2[C@H]1CCN2S(C)(=O)=O`, the INHIBITION was 15.36%. `CC(C)NC(=O)[C@H]1C[C@H]2OCC[C@H]2N(Cc2ccc3ccccc3n2)C1` was tested, and the INHIBITION was 55.8%. In the case of `O=C(COCC(F)(F)F)NC1CCCc2cc(OC(F)F)ccc21` (configuration not stated), the INHIBITION is reported as 60.52%. With `CCc1ncnc2c1CCN(Cc1nccs1)CC2` the INHIBITION was -6.83%. Work on `O=C(C1CC1)N1CCC[C@]2(C[C@@H](OCc3ccncc3)CO2)C1` yielded an INHIBITION of 2.4%. For `Cc1cc(C)c(CNC(=O)C(C)Oc2ccccc2C#N)c(=O)[nH]1` (configuration not stated), the INHIBITION was 35.43%. Compound `CN1CCN(C(=O)C2(S(C)(=O)=O)CCCC2)Cc2ccccc21` has an INHIBITION of -21.76%. With `CC(C)NC(=O)CNC(=O)N1CCc2c([nH]c3ccc(Cl)cc23)C1` the INHIBITION was 43.4%. With `CCC(C)(C)NC(=O)CN1C=Nc2ccccc2S1(=O)=O` the INHIBITION was 51.94%. `CS(=O)(=O)N1CCC(c2nnc(Cn3ccnc3)n2C2CC2)CC1` showed an INHIBITION of -13.72%. For `CNC(=O)c1cccnc1NCCOc1ccccc1`, the INHIBITION was -1.89%. In the case of `OC1(CN2CCC(Oc3cccnc3)CC2)CNCCOC1` (configuration not stated), the INHIBITION is reported as 3.58%. Work on `Cc1cccc(C(=O)N2C[C@@H](C)[C@@]3(CCN(c4ccsc4)C3=O)C2)n1` yielded an INHIBITION of 15.44%. Work on `O=C(c1ccc2c(c1)OCCO2)N1CCCC(n2ccnc2)C1` (configuration not stated) yielded an INHIBITION of 78.98%. `CSc1nc2ccsc2c(=O)n1CC(=O)N1CCCCC1C` (configuration not stated) showed an INHIBITION of -24.07%. `Cc1nnc(CSc2ccccn2)o1` was tested, and the INHIBITION was -43.6%. Work on `CS(=O)(=O)NCc1cc(-c2cc(F)cc(F)c2)nc(N2CC[C@H](O)C2)n1` yielded an INHIBITION of 4.66%. `Cc1ccc2nc(C(=O)N(C)[C@@H]3CC[C@@H](N4CCCC4)[C@@H]3O)cn2c1` showed an INHIBITION of -18.64%. `CC(C)C(=O)NCc1cc(Br)ccc1F` showed an INHIBITION of -64.91%. `C[C@@H]1CN(Cc2ccco2)CCN1C(=O)Cc1ccccc1F` showed an INHIBITION of 50.68%. `Cc1c(-c2cc(C(=O)N3CCc4ncc(Cl)cc4C3)on2)cnn1C` gave an INHIBITION of -30.88%. With `CC(C)N1CCN(C(=O)Cc2csc(-c3ccco3)n2)CC1` the INHIBITION was 28.18%. Work on `CC(C)OCCC(=O)Nc1c(-c2ccc(F)cc2)ncn1C` yielded an INHIBITION of 6.47%. For `CC(C)c1nc(CN2CCCC2Cn2cncn2)no1` (configuration not stated), the INHIBITION was -13.92%. With `CS(=O)(=O)NCCCN1CCCC1c1ccsc1` (configuration not stated) the INHIBITION was 51.46%. `CSCC(C)(O)CNc1cccc(F)c1C(C)=O` (configuration not stated) gave an INHIBITION of 8.75%. Compound `O=C(CN1CC(c2nc(C3CC3)no2)C1)N1CCOCC1` has an INHIBITION of 56.9%. Work on `O=C(NCC(F)(F)F)C1CCC(=O)N(C2CCCC2)C1` (configuration not stated) yielded an INHIBITION of 9.13%. For `Cc1cc(C)n(CCC2CC(=O)Nc3cc(O)c(C)cc32)n1` (configuration not stated), the INHIBITION was -32.52%. For `CC(NCC(=O)NCC(=O)Nc1ccc(F)cc1)c1cccs1` (configuration not stated), the INHIBITION was 16.95%. `Cn1cnnc1CNC(=O)C1CCCN(Cc2ccccc2)C1` (configuration not stated) was tested, and the INHIBITION was 6.33%. For `CC(C)C(=O)NC1COC2(CCN(C(=O)c3ccc[nH]3)CC2)C1` (configuration not stated), the INHIBITION was 25.46%.
